PubChem BioAssay (NCI)
This is part of a sample that, as a whole, favours compounds with a hit. Of some 79,000 tested, about 15% had one in any assay. The source made the active and inactive calls. Cut-off read from the data, not from the text of the source: active = growth inhibition above about 70%; inactive = the rest.

Tests used:
[1] = NCI Yeast Anticancer Drug Screen. Data for the wt1 strain (AID 149);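 note: 0% = growth of vehicle-treated wt1 cultures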; settings: S. cerevisiae wt1 strain (SPY 50644) growth inhibition, stronger effect = higher value
Outline: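 Vehicle-normalised growth inhibition; strain wt1; compound exposure.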

[2] = NCI Yeast Anticancer Drug Screen. Data for the rad50EPP+ strain (AID 151);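 note: 0% = growth of vehicle-treated control cultures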; settings: S. cerevisiae rad50 mutant strain, stronger effect = higher value
Outline: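 One strain with a rad50 alteration (rad50EPP+) was compound-treated, its growth then compared to that of vehicle controls.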

[3] = NCI Yeast Anticancer Drug Screen. Data for the rad50 strain (AID 155);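 note: 0% = growth of vehicle-only cultures of the same strain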; settings: S. cerevisiae rad50 strain growth inhibition, stronger effect = higher value
Outline: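 A DNA repair-deficient yeast mutant serves as the test organism; compound-induced growth inhibition is calculated against vehicle-treated cells.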

[4] = NCI Yeast Anticancer Drug Screen. Data for the mec2-1 strain (AID 157); settings: S. cerevisiae mec2-1 strain, stronger effect = higher value
Outline: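 Test agents were screened against the mec2-1 yeast strain, with defined DNA repair or cell cycle alteration. Growth was scored as inhibition against vehicle-only controls.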

[5] = NCI Yeast Anticancer Drug Screen. Data for the sgs1 mgt1 strain (AID 161);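 note: 0% = growth of cultures given vehicle only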; settings: S. cerevisiae sgs1 mgt1 strain, stronger effect = higher value
Outline: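 Read-out: growth inhibition vs vehicle controls. Cells: mutant yeast strain deficient in DNA damage repair.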

[6] = NCI Yeast Anticancer Drug Screen. Data for the CLN2oe strain (AID 163);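 note: 0% = growth of vehicle-only control cultures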; settings: S. cerevisiae CLN2oe strain, stronger effect = higher value
Outline: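 Here, growth inhibition in a cell-cycle-altered yeast strain after compound exposure was quantified against vehicle control growth.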

[7] = NCI Yeast Anticancer Drug Screen. Data for the cln2 rad14 strain (AID 165);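 note: 0% = growth equal to vehicle treated cultures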; settings: S. cerevisiae cln2 rad14 strain, stronger effect = higher value
Outline: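 Growth of compound-exposed yeast (cln2 rad14 genotype) measured and expressed as inhibition relative to vehicle.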

[8] = NCI Yeast Anticancer Drug Screen. Data for the bub3 strain (AID 167); settings: S. cerevisiae bub3 mutant strain, stronger effect = higher value
Outline: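 Inhibition values come from growth of compound-treated mutant yeast normalised to vehicle-treated controls.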

[9] = NCI Yeast Anticancer Drug Screen. Data for the wt2 strain (AID 169);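 note: 0% = growth of vehicle-treated yeast cultures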; settings: S. cerevisiae wt2 strain growth inhibition, stronger effect = higher value
Outline: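 Genetically defined yeast strains from a DNA-repair/cell-cycle panel were used. Compound-exposed yeast growth was measured, and the inhibition was calculated relative to vehicle treatment.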

[10] = NCI Yeast Anticancer Drug Screen. Data for the mlh1 strain (AID 171);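 note: 0% = growth of vehicle-treated control cultures of the same strain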; settings: S. cerevisiae mlh1 strain growth inhibition, stronger effect = higher value
Outline: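 Here the genetically defined yeast mutant is grown with each compound, and the extent to which its growth falls below that of vehicle-exposed cells is reported.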

[11] = NCI Yeast Anticancer Drug Screen. Data for the sgs1 strain (AID 173);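 note: 0% = growth of vehicle-only control cultures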; settings: S. cerevisiae sgs1 mutant, stronger effect = higher value
Outline: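 Relative growth inhibition, referenced to vehicle, was determined in a yeast strain with a defined alteration affecting DNA damage repair or cell cycle control after compound exposure.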

[12] = NCI Yeast Anticancer Drug Screen. Data for the mlh1 rad18 strain (AID 175); settings: S. cerevisiae mlh1 rad18 strain growth inhibition, stronger effect = higher value
Outline: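 In this whole-cell yeast screen, a strain with altered DNA damage repair is challenged with compound, and its growth is measured against matched vehicle-treated controls.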

[13] = NCI Yeast Anticancer Drug Screen. Data for the rad18 strain (AID 177); settings: S. cerevisiae rad18 mutant growth inhibition, stronger effect = higher value
Outline: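 Screen uses a yeast strain with a defined lesion in DNA damage repair; compound effect is read as loss of growth compared to untreated vehicle cultures.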

[14] = NCI Yeast Anticancer Drug Screen. Data for the rad14 strain (AID 159);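 note: 0% = growth of vehicle-treated control cultures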; settings: S. cerevisiae rad14 strain growth inhibition, stronger effect = higher value
Outline: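 Vehicle-treated cultures served as the baseline for growth inhibition of a DNA repair-mutant yeast strain exposed to each compound.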

[15] = at 5.0 µM (retest, dose inferred, filed as 0.5)
[16] = at 50.0 µM (retest, dose inferred, filed as 5.0)

Measured: growth inhibition

CCN(CC)c1cccc(Nc2nc3ccccc3s2)c1
active: [8]; [16] 83% | [8]; at 50.0 µM 89.8%
inactive: [1]; at 1.2 µM 8% | [1]; at 3.7 µM 10% | [1]; at 11.0 µM 6% | [1]; at 33.0 µM 7% | [1]; at 100.0 µM 5% | [2]; at 1.2 µM -9% | [2]; at 3.7 µM 0% | [2]; at 11.0 µM -2% | [2]; at 33.0 µM 1% | [2]; at 100.0 µM 19% | [3]; at 1.2 µM 8% | [3]; at 3.7 µM 9% | [3]; [15] -4% | [3]; at 11.0 µM 5% | [3]; at 33.0 µM 7% | [3]; [16] 2% | [3]; at 50.0 µM 1.6% | [3]; at 100.0 µM 7% | [4]; at 1.2 µM 13% | [4]; at 3.7 µM 14% | [4]; [15] -5% | [4]; at 11.0 µM 15% | [4]; at 33.0 µM 16% | [4]; [16] 1% | [4]; at 50.0 µM 7.7% | [4]; at 100.0 µM 8% | [5]; [15] 3% | [5]; [16] 21% | [5]; at 50.0 µM 17.4% | [6]; at 1.2 µM -3% | [6]; at 3.7 µM 1% | [6]; at 11.0 µM -1% | [6]; at 33.0 µM -4% | [6]; at 100.0 µM -10% | [7]; [15] -9% | [7]; [16] -1% | [7]; at 50.0 µM -7.1% | [8]; at 1.2 µM 0% | [8]; at 3.7 µM -1% | [8]; [15] 32% | [8]; at 11.0 µM 5% | [8]; at 33.0 µM 14% | [8]; at 100.0 µM 30% | [9]; at 1.2 µM -1% | [9]; at 3.7 µM -1% | [9]; at 11.0 µM -1% | [9]; at 33.0 µM -2% | [9]; at 100.0 µM -3% | [10]; at 1.2 µM 10% | [10]; at 3.7 µM 9% | [10]; at 11.0 µM 10% | [10]; at 33.0 µM 9% | [10]; at 100.0 µM 8% | [11]; at 1.2 µM 8% | [11]; at 3.7 µM 7% | [11]; at 11.0 µM 7% | [11]; at 33.0 µM 7% | [11]; at 100.0 µM 5% | [12]; [15] 4% | [12]; [16] 20% | [12]; at 50.0 µM 25.1% | [13]; at 1.2 µM 7% | [13]; at 3.7 µM 7% | [13]; at 11.0 µM 6% | [13]; at 33.0 µM 3% | [13]; at 100.0 µM 1%

CN(C)N1C(=O)SCC(c2ccccc2)(c2ccccc2)C1=O
inactive: [1]; at 1.2 µM -4% | [1]; at 3.7 µM -4% | [1]; at 11.0 µM -3% | [1]; at 33.0 µM 6% | [1]; at 100.0 µM 16% | [2]; at 1.2 µM -2% | [2]; at 3.7 µM 2% | [2]; at 11.0 µM -32% | [2]; at 33.0 µM 4% | [2]; at 100.0 µM 7% | [3]; at 1.2 µM 4% | [3]; at 3.7 µM 7% | [3]; [15] -10% | [3]; at 11.0 µM 8% | [3]; at 33.0 µM 30% | [3]; [16] 61% | [3]; at 50.0 µM 64.8% | [3]; at 100.0 µM 50% | [4]; at 1.2 µM 1% | [4]; at 3.7 µM 1% | [4]; [15] 9% | [4]; at 11.0 µM 2% | [4]; at 33.0 µM 9% | [4]; [16] 43% | [4]; at 50.0 µM 10.2% | [4]; at 100.0 µM 27% | [14]; at 1.2 µM 1% | [14]; at 3.7 µM -3% | [14]; at 11.0 µM -4% | [14]; at 33.0 µM -15% | [14]; at 100.0 µM -19% | [5]; [15] 11% | [5]; [16] 43% | [5]; at 50.0 µM 15.4% | [6]; at 1.2 µM -2% | [6]; at 3.7 µM 7% | [6]; at 11.0 µM 2% | [6]; at 33.0 µM 1% | [6]; at 100.0 µM 2% | [7]; [15] -26% | [7]; [16] 3% | [7]; at 50.0 µM 6.9% | [8]; at 1.2 µM -2% | [8]; at 3.7 µM -1% | [8]; [15] 12% | [8]; at 11.0 µM 12% | [8]; at 33.0 µM 17% | [8]; [16] 60% | [8]; at 50.0 µM 21.6% | [8]; at 100.0 µM 23% | [9]; at 1.2 µM -2% | [9]; at 3.7 µM -3% | [9]; at 11.0 µM -1% | [9]; at 33.0 µM 4% | [9]; at 100.0 µM 11% | [10]; at 1.2 µM -1% | [10]; at 3.7 µM 1% | [10]; at 11.0 µM 1% | [10]; at 33.0 µM 12% | [10]; at 100.0 µM -10% | [11]; at 1.2 µM -1% | [11]; at 3.7 µM 1% | [11]; at 11.0 µM 4% | [11]; at 33.0 µM 20% | [11]; at 100.0 µM 34% | [12]; [15] 12% | [12]; [16] 29% | [12]; at 50.0 µM 47% | [13]; at 1.2 µM 6% | [13]; at 3.7 µM 5% | [13]; at 11.0 µM 26% | [13]; at 33.0 µM 59%
active: [13]; at 100.0 µM 75%
